Inconclusive results are not listed. Active and inactive are the calls of the source. The call rests on the fitted dose curve; in most records, active means well fitted inhibition curve with a large enough effect in the polarisation, with a control signal flat (not every such curve was filed as active); inconclusive means small, poorly fitted or top-dose-only effect, or effect the other way, or a change in a side signal; inactive means no such curve, though single readings can be large or run the other way; the % refers to the polarisation.
Molecular target: Menin (Homo sapiens) (UniProt O00255)
Sequence (O00255 whole entry, looked up): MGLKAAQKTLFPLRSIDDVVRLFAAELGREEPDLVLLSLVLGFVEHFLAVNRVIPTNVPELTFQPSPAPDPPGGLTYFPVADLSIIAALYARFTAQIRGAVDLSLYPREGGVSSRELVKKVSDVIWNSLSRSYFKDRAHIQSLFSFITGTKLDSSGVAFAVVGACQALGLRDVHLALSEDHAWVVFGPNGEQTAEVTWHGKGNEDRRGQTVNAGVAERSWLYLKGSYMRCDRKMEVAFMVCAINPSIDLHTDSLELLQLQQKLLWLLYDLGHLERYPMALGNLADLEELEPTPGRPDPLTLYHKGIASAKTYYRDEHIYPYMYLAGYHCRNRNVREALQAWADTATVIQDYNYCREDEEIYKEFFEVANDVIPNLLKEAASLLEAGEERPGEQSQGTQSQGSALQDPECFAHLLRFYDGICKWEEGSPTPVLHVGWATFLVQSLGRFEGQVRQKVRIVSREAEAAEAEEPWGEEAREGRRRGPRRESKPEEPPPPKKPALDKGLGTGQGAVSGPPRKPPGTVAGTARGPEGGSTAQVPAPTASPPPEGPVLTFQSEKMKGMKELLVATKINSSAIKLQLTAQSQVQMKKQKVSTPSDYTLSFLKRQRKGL
Experiment: Confirmation of Inhibitors Targeting the Menin-MLL Interaction in MLL Related Leukemias: Competition With Fluorescein Labeled MLL-derived Peptide
Conditions: Fluorescence polarization, fluorescein-MLL peptide displacement from menin; series mostly up to 100 µM; activity change, negative = inhibition: at the top concentration
On the % scale 0 is the no-effect control and ±100 the full control effect.

Activity change, negative = inhibition, inactive:
Cc1c(F)cccc1NS(=O)(=O)c1ccc2c(c1)c(C)cc(=O)n2C -15.3%
O=C(O)CCC(=O)Nc1ccc(SSc2ccc(NC(=O)CCC(=O)O)cc2)cc1 1.46% [at 288 µM]
O=c1c2ccccc2nc(N/N=C/c2c(O)ccc3ccccc23)n1O 9.5% [at 288 µM]
Cc1nc2oc3c(NCC4CCCO4)ncnc3c2c2c1COC(C)(C)C2 (configuration not stated) -1.23%
COc1ccccc1/C=N/n1c(N)c(S(=O)(=O)c2cccs2)c2nc3ccccc3nc21 3.33% [at 288 µM]
CC(Sc1nnc(Nc2ccccc2)s1)C(=O)Nc1nc(-c2ccccc2)cs1 (configuration not stated) 7.12%
O=C(O)/C(=C\c1ccc(F)cc1)c1ccc(-c2ccccc2)cc1 5.91%
CCn1ncc(C(=O)Nc2cc(C)on2)c1C -11.3%
O=C1C(Cl)=C(NC(=O)c2ccccc2)C(=O)C(Cl)=C1NC(=O)c1ccccc1 5.77% [at 288 µM]
Oc1ccc(Nc2ncnc3c2oc2ccccc23)cc1 -5.44% [at 288 µM]
CCCN(CCC)CCCNC(=S)Nc1ccc2nc(N3CCCC3)cc(C)c2c1 -6.49%
Cc1ccc(C)n1-c1ccc(N(C)C)cc1 -7.52%
C/C(=N\NC(=O)c1nnn(-c2nonc2N)c1C)c1ccc(-c2ccccc2)cc1 -9.36%
O=C(CCC1CCCCC1)NCCN1C2=NC[C@H](Cc3ccc(O)cc3)N2C[C@H]1Cc1ccc(O)cc1 -7.15% [at 288 µM]
COc1ccc(N(CC(=O)NC2CC3CCC2C3)S(=O)(=O)c2ccc(C)cc2)cc1OC (configuration not stated) 8.09%
CC(=O)Nc1ccc(-c2cc3ccccc3o2)cc1 -1.48%
Cc1ccc(S(=O)(=O)c2cc(OC(=O)c3ccco3)ccc2OC(=O)c2ccco2)cc1 -3.07%

Source: PubChem BioAssay AID2783 (National Center for Advancing Translational Sciences (NCATS), 2010)
